# Experimental data from article PMC11574364.
# Target: SLTM (Homo sapiens, UniProt Q9NWH9)
# Assay: protein domain microarray probed with biotinylated miRNA; Domain array: 20 mM Tris-HCl pH 7.4, 200 mM KCl, 0.2 mM EDTA, 0.05% NP40, 2 ug/ul heparin, overnight 4 C. ORF array: PBS pH 7.0 with RNase inhibitor, 100 ng RNA; high values mean tight binding
# Conditions: ssRNA
# Sequence of SLTM (Q9NWH9 360-485): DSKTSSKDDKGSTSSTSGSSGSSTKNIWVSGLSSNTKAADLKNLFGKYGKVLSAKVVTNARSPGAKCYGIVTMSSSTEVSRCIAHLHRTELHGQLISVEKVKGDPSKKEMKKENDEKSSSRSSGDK
sequence,measurement,value
UAGCUUAUCAGACUGAUGUUGA,binding signal,33.6 ± 0.863 fluorescence intensity
UGAGGUAGUAGGUUGUGUGGUU,binding signal,305 ± 14.8 fluorescence intensity
AGAGGUAGUAGGUUGCAUAGUU,binding signal,123 fluorescence intensity
UGAGGUAGUAGGUUGUAUGGUU,binding signal,141.8 ± 1.03 fluorescence intensity
CAGUGCAAUGAUGAAAGGGCAU,binding signal,123 ± 2.81 fluorescence intensity
UGAGGUAGUAGGUUGUAUAGUU,binding signal,57.9 ± 0.728 fluorescence intensity
